DUSP3 inh: VHR1 phosphatase inhibitors, primary screen, biochemical, colorimetric, HTS; Dual specificity protein phosphatase 3 (Homo sapiens), P51452; recombinant VHR phosphatase, colorimetric substrate read-out; inhibition, % at 20 µM; hit rate 0.7% among 50,000; AID 1992, 2009; in the data active means inhibition above about 60%
Target sequence (P51452 whole entry, looked up): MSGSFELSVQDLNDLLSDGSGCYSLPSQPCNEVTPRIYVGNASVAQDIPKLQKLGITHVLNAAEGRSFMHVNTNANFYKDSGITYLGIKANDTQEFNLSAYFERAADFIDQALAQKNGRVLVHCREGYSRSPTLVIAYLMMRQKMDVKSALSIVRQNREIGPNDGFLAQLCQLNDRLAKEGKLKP
Starred values were filed as active, the others as inactive. This is one part of a sample in which hits are shown more often than they occur.

SMILES	DUSP3 inh
O=C(COc1ccc(Br)cc1)Nc1ccc(-c2nc3ccccc3s2)cc1	-35.1
CCC(=O)N1c2ccccc2NC2=C(C(=O)CC(c3ccccc3)C2)C1c1ccc(F)cc1 (stereo not given)	113.1*
Cc1cccc(C(=O)Nc2c(C(=O)N(C)C)cnn2-c2ccccc2)c1	69.9*
O=C1c2ccccc2NC(c2ccccc2F)N1c1ccc(Cl)cc1 (stereo not given)	-15.9
CC1=C(C#N)C(=O)NC(=O)/C1=C\c1ccc(-c2cc(C)c(C)cc2[N+](=O)[O-])o1	38.1
COc1cccc(C2C(C(=O)Nc3ccccc3)=C(C)N=c3s/c(=C/c4ccccc4OC)c(=O)n32)c1 (stereo not given)	-5.9
O=C1NC(=O)N(c2ccccc2)C(=O)/C1=C\c1ccc(-c2cccc(C(=O)O)c2)o1	-24.5
Cc1ccc(C(=O)Nc2ccc(NC(=O)c3cccc(Cl)c3)cc2)cc1C	-4.0
COc1ccc(N2C(=O)NC(=O)/C(=C/c3ccc(I)o3)C2=O)cc1	106.7*
N/C(=N\c1nc(C(F)(F)F)cc(=O)[nH]1)Nc1ccc(I)cc1	-19.3
CC1=C(c2ccccc2)[N+](=O)C(C)(C)N1[O-]	-4.1
CCOC(=O)c1c(NC(=O)c2cccc(OC)c2)sc(C(=O)Nc2ccccc2F)c1C	115.1*
O=[N+]([O-])c1ccc(-c2ccc(C(=S)N3CCOCC3)o2)cc1	2.1
O=C(Nc1ccccc1Cl)c1ccc(S(=O)(=O)N2CCOCC2)cc1	6.7
N#CCNC(=O)c1ccccc1[N+](=O)[O-]	-23.7
COc1ccc(C(=O)Nc2ccc(S(=O)(=O)Nc3cc(C)on3)cc2)c(OC)c1	109.8*
COC(=O)c1c(C)oc2ccc(OC(=O)N3CCOCC3)cc12	-3.3
COc1ccc(N2C(=O)C=CC2=O)cc1	32.3
Cc1ccc2nc(N/N=C\c3ccc([N+](=O)[O-])o3)nc(-c3ccccc3)c2c1	-10.7
COc1ccccc1/C=C1/SC(=S)N(CNc2ccc(C)c(Cl)c2)C1=O	11.6
Cc1cccc(C)c1N1CCN(c2c(C)cccc2C)CC1	-17.0
Cc1ccc(S(=O)(=O)Oc2ccccc2/C=C2\SC(N)=NC2=O)cc1	15.1
O=C1NN(c2ccccc2)C(=O)/C1=C/c1ccc(-c2ccc(F)cc2)o1	-15.1
CCCC1CCc2c(sc(NC(=O)Cc3ccccc3)c2C(N)=O)C1 (stereo not given)	-5.0
O=C1C=C(NCCc2c[nH]c3ccccc23)CC(c2ccccc2)C1 (stereo not given)	28.9
SMILES	DUSP3 inh
O=C1NN(c2ccc(F)cc2)C(=O)/C1=C\c1ccc(-c2cccc(C(=O)O)c2)o1	-10.4
Clc1cc2c(cc1CSc1nnnn1-c1ccccc1)OCO2	111.5*
O=C1CC(=O)N(c2ccccc2)C(=S)N1	3.9
COc1ccc(/C=C2\SC(=S)N(c3ccc(C)cc3C)C2=O)cc1OC	0.6
O=C1NC(=S)N(c2ccccc2)C(=O)/C1=C/c1ccc(O)c(Cl)c1	-34.2
O=C1NC(=S)N(c2cccc(Br)c2)C(=O)/C1=C/c1ccc(-c2ccc(C(=O)O)cc2)o1	92.5
Oc1ccccc1C=Nc1cc2c(cc1Br)OCCO2	107.7
Cc1cc(NS(=O)(=O)c2ccc(NC(=O)c3cc(Cl)cc(Cl)c3)cc2)no1	-27.9
O=[N+]([O-])c1ccc(S(=O)(=O)Nc2cccc3ccccc23)cc1	-21.7
CCCC1=NN2C(=N)/C(=C/c3ccc(OCc4ccccc4Cl)cc3)C(=O)N=C2S1	3.2
O=[N+]([O-])c1ccc(-c2ccc(C(=S)N3CCCCC3)o2)cc1	-22.9
O=C1NN(c2ccccc2)C(=O)/C1=C/c1ccc(-c2cccc([N+](=O)[O-])c2)o1	-0.9
CCCOC(=O)c1ccc(NC(=O)CCC)cc1	110.7*
COc1ccc(C2C3=C(CC(c4ccccc4)CC3=O)Nc3ccccc3N2C(=O)C(C)C)cc1OC (stereo not given)	99.1*
CN1C(=O)/C(=C\c2ccc(Sc3ccc(Cl)cc3)o2)SC1=S	62.1*
CCc1ccc(-c2nc(-c3ccc(F)cc3)no2)cc1	-0.2
COc1ccc(CNC(=O)CN2C(=O)c3ccccc3C2=O)cc1	-3.1
CC(=O)c1ccc(-n2c(C)ccc2C)cc1	11.0
CCOC(=O)C1=C(O)/C(=C/c2ccc(O)cc2)SC1=Nc1ccccc1	-16.2
Cc1ccc(C)n1-c1ccc(SCC(=O)O)cc1	91.4*
O=C1N=C(N=Nc2c(O)[nH]c3ccccc23)S/C1=C/c1ccc(Br)cc1	-7.1
Cc1ccc(C(=O)NCCCNc2ccc(Cl)cc2[N+](=O)[O-])cc1	-22.3
O=C1NC(=O)N(c2cccc(Br)c2)C(=O)/C1=C/c1ccc(-c2ccc(C(=O)O)cc2)o1	99.7*
O=C(O)C1C2C=CC(C3CC23)C1C(=O)NCc1ccccc1 (stereo not given)	-7.2
Cc1ccc(-c2ccccc2)n1-c1ccc(C(=O)O)cc1	6.2
Cc1n[nH]c(C)c1CCCCCCOc1ccccc1Cl	8.9
CC(=O)Nc1ccc(NS(=O)(=O)c2ccc(C)cc2)cc1	0.6
Cc1ccc(N2C(=O)/C(=C\c3ccc(-c4ccc(Cl)c(C(=O)O)c4)o3)C(=O)NC2=S)cc1	1.4
CC(C)NC(=O)C1C(c2ccccc2)=C1c1ccccc1	119.5*
CS(=O)(=O)N1CCN(c2ccc([N+](=O)[O-])c3cccnc23)CC1	-0.2
